From PubChem BioAssay
Hits are enriched below; roughly 4.9% of the tested compounds scored in any of these assays.
Mdm2-MdmX inh = inhibitors of human Mdm2-MdmX association, primary screen, cell-based, luminescence, split luciferase, SaOS-2, uHTS. SaOS-2 split-luciferase Mdm2/MdmX complementation. inhibition, % at 8 µM. 330,000 tested, 3% active. AID 485346, 2010;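 active = inhibition of at least 50% at 8 µM in the primary screen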
PP5 primary = PP5 phosphatase inhibitors, primary screen, biochemical, fluorescence | Serine/threonine-protein phosphatase 5 (Homo sapiens), P53041 | purified PP5c, OMFP substrate fluorescence | inhibition, % at 6.7 µM | 320,000 tested, 0.18% active;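 active = inhibition above the campaign's mean inhibition across all tested compounds plus 3 SD, cut at about 9.5% in these data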;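 also: 0% = DMSO only and 100% = 100 µM cantharidin control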
Target sequence (P53041 whole entry, looked up): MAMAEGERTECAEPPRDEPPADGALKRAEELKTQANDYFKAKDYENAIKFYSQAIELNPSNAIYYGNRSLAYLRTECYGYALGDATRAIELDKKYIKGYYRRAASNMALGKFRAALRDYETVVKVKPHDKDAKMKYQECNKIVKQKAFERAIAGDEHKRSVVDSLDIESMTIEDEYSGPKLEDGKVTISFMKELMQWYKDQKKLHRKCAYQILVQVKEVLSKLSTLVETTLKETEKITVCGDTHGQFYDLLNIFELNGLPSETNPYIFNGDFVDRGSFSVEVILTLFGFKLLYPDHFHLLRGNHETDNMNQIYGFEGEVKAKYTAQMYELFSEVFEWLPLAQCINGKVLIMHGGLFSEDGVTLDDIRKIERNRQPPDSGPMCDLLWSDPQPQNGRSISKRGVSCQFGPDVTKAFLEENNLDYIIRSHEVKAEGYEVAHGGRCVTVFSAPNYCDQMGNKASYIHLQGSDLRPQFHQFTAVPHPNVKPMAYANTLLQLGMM
PP1 counter = PP1-alpha phosphatase inhibitors, primary screen, counter-screen for PP5 inhibitor project, biochemical, fluorescence, OMFP substrate, single point | Serine/threonine-protein phosphatase PP1-alpha catalytic subunit (Homo sapiens), P62136 | purified PP1alpha | inhibition, % at 6.7 µM | 320,000 tested, 0.9% active | AID 2235, 2010;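 active = inhibition above the mean inhibition of all tested compounds plus 3 SD, computed separately for each screening campaign, cut at about 15% in these data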
Beta apoptosis = inhibitors of cytokine-induced beta cell apoptosis, primary screen, luminescence; INS-1E cytokine-induced death, ATP luminescence, 48 h; percent of positive-control rescue, neutral wells zero; protection from apoptosis, % (no concentration beside the values); 300,000 tested, 0.8% active; AID 435005, 2010;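 active = Every replicate reaches about 75%, or at least half do and their mean reaches it too, limit read from the data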;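 also: 0% = cytokine-treated negative control wells and 100% = positive control rescue; higher means more ATP so stronger rescue from cytokine killing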
Calb FLC = C. albicans growth inhibition with fluconazole, primary screen, CaCi-2 strain, Alamar Blue fluorescence. 300,000 tested, 0.57% active. growth inhibition, % (test concentration not listed). C. albicans CaCi-2 (fluconazole-resistant clinical isolate) + fluconazole, 48 h;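 active = growth inhibition above about 58% in most replicates, limit read from the data, passing the limit was not always enough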;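 also: all wells also contain fluconazole at 8 µg/ml as a sub-toxic cotreatment; 0% = median of DMSO wells and 100% = median of geldanamycin control wells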
CSC inhib = cancer stem cell viability inhibitors, primary screen, luminescence; AID 2717, 2010; inhibition, % at 7.5 µM; 300,000 tested, 1.1% active; cancer stem cell-like cells viability; in the data active = inhibition above about 75%; tested in HMLE shEcad cells
Mdm2-MdmX conf = Mdm2-MdmX complex disruptors, retested hits, confirmation, luminescence, single concentration; shares compounds with Mdm2-MdmX inh; Mdm2-MdmX binding, luminescent assay; inhibition, % at 8 µM; 10,000 tested, 55% active; in the data active = inhibition above about 40%
Full FLuc ctr = full-length luciferase signal inhibition, confirmation, counter-screen for Mdm2/MdmX interaction inhibitor project, cell-based, single concentration, SaOS-2; shares compounds with Mdm2-MdmX inh; SaOS-2 full-length luciferase counterscreen, luminescence; inhibition, % at 8 µM; 6,200 tested, 77% active;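 active = mean inhibition at 8 µM reaching about 37%, which flags the compound as non-specific, limit read from the data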;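 also: p53-null SaOS-2 cells with luciferase driven by a doxycycline-inducible promoter; compound on cells about two nights before reading with doxycycline added after day one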
* hit, by the source's call.

Screening C=CCn1c(O)c(/C(C)=N/N2CCN(C)CC2)c(=O)[nH]c1=O returned Mdm2-MdmX inh 23, PP5 primary 2, PP1 counter -4, Beta apoptosis 0, Calb FLC -3 and CSC inhib -14.
For CCCCCn1c(=O)c(C(=O)NCc2ccccc2Cl)c(O)c2ccccc21 the results were Mdm2-MdmX inh 28, PP5 primary 1, PP1 counter -4, Beta apoptosis 101*, Calb FLC -5 and CSC inhib 4.
Screening CC1=Nc2ccccc2/C1=C/c1c(O)n(C)c(=O)[nH]c1=O returned Mdm2-MdmX inh -5, PP5 primary 1, PP1 counter 0, Beta apoptosis -7, Calb FLC 2 and CSC inhib 12.
Screening CCCCCCn1c(=O)c(C(=O)Nc2ncccc2O)c(O)c2ccccc21 returned Mdm2-MdmX inh 45, PP5 primary 3, PP1 counter -3, Calb FLC 21 and CSC inhib 33.
Screening CC12CC[C@H]3[C@@H](CCC4(O)C[C@H](O)CCC34/C=N/NC(=O)c3ccccc3Cl)C1(O)CCC2C1=CC(=O)OC1 (stereo partly specified) returned Mdm2-MdmX inh -3, PP5 primary 2, PP1 counter -4, Beta apoptosis -3, Calb FLC 5 and CSC inhib -4.
Screening NCCc1ccc(OCc2ccccc2)c(OCc2ccccc2)c1 returned Mdm2-MdmX inh 92*, PP5 primary 1, PP1 counter 3, Beta apoptosis 9, CSC inhib 106* and Mdm2-MdmX conf 24.
Screening COC(=O)C1=C(c2cccc(OCc3ccccc3)c2)C[C@@H]2CC[C@H]1N2C(=O)NC1CCN(Cc2ccccc2)CC1 returned Mdm2-MdmX inh 61*, PP5 primary 3, PP1 counter 5, Beta apoptosis 8, CSC inhib 22, Mdm2-MdmX conf 40* and Full FLuc ctr 71*.
Screening CN1[C@@H]2CC[C@H]1CC(OC1c3ccccc3CCc3ccccc31)C2 (stereo partly specified) returned Mdm2-MdmX inh 71*, PP5 primary 0, PP1 counter 4, CSC inhib 33, Mdm2-MdmX conf 32 and Full FLuc ctr 70*.
For OC1/C(=C/c2ccccc2C(F)(F)F)N2CCC1CC2 (stereo unspecified) the results were Mdm2-MdmX inh 23, PP5 primary -4, PP1 counter 5, Beta apoptosis -5, Calb FLC -15 and CSC inhib 0.
`O=c1c2cc(Br)ccc2[nH]c(=S)n1-c1ccccc1` gave Mdm2-MdmX inh -45, PP5 primary 1, PP1 counter 8, Beta apoptosis -1, Calb FLC -2 and CSC inhib -4.
For N[C@@H](Cc1ccc(N(CCCl)CCCl)cc1)C(=O)O the results were Mdm2-MdmX inh 68*, PP5 primary -1, PP1 counter 6, Beta apoptosis 11, CSC inhib 30, Mdm2-MdmX conf 40 and Full FLuc ctr 36*.
For COC(=O)C1=C(c2cccc(C#N)c2)C[C@@H]2CC[C@H]1N2C(=O)N1CCc2cc(OC)c(OC)cc2C1 the results were Mdm2-MdmX inh 11, PP5 primary 1, PP1 counter -4, Beta apoptosis -6 and CSC inhib -9.
Screening CN1CCc2cc3c(c4c2C1Cc1ccccc1-4)OCO3 (stereo unspecified) returned Mdm2-MdmX inh 59*, PP5 primary 4, PP1 counter 9, Beta apoptosis 88*, Calb FLC 92*, CSC inhib 18, Mdm2-MdmX conf 52* and Full FLuc ctr 61*.
Screening O=C1NC(=O)C(C(CC(=O)c2ccccc2)c2ccccc2)C(=O)N1 (stereo unspecified) returned Mdm2-MdmX inh -11, PP5 primary 0, PP1 counter -1, Beta apoptosis -1, Calb FLC -22 and CSC inhib -22.
`C[C@@H]1O[C@@H](O[C@H]2C[C@@H](O)[C@]3(CO)[C@H]4[C@H](O)C[C@]5(C)[C@@H](C6=CC(=O)OC6)CC[C@]5(O)[C@@H]4CC[C@]3(O)C2)[C@H](O)[C@H](O)[C@H]1O` gave Mdm2-MdmX inh 83*, PP5 primary 3, PP1 counter -3, Beta apoptosis -4, CSC inhib 95*, Mdm2-MdmX conf 80* and Full FLuc ctr 12.
Screening CN1CCN(Cc2nc3ccccc3n2C)CC1 returned Mdm2-MdmX inh 11, PP5 primary 3, PP1 counter -7, Beta apoptosis -2, Calb FLC -8 and CSC inhib -6.
`C[C@]12CCC3C(CCC4=CC(O)CC[C@@]43/C=N/O)C1(O)CCC2C1=CC(=O)OC1` (stereo partly specified) gave Mdm2-MdmX inh 58*, PP5 primary -2, PP1 counter 1, Beta apoptosis -3, Calb FLC 2, CSC inhib 115*, Mdm2-MdmX conf 72* and Full FLuc ctr 19.
For COc1ccc(N2C(=O)CC(N3CC=C(c4ccccc4)CC3)C2=O)cc1 (stereo unspecified) the results were Mdm2-MdmX inh -5, PP5 primary -1, PP1 counter 0, Beta apoptosis -6, Calb FLC 0 and CSC inhib -2.
`COc1ccc2c(C)c(CCC(=O)N3C[C@H]4C[C@@H](C3)c3cccc(=O)n3C4)c(=O)oc2c1` gave Mdm2-MdmX inh 24, PP5 primary 3, PP1 counter -2, Beta apoptosis -2, Calb FLC -3 and CSC inhib 0.
For CN1C2CCC1CC(OC(=O)c1ccc(Cl)cc1)(C(=O)O)C2 (stereo unspecified) the results were Mdm2-MdmX inh -8, PP5 primary 2, PP1 counter -2, Beta apoptosis 1, Calb FLC 19 and CSC inhib -36.
For N=C(N)c1c(O)n(C2CCCCC2)c(=O)n(C2CCCCC2)c1=O the results were Mdm2-MdmX inh 39, PP5 primary 4, PP1 counter 8, Beta apoptosis 57, Calb FLC -5 and CSC inhib 102*.
Screening CCCCCn1c(=O)c(C(=O)Nc2ccccn2)c(O)c2ccccc21 returned Mdm2-MdmX inh 54*, PP5 primary -1, PP1 counter 2, Calb FLC -1, CSC inhib 20 and Mdm2-MdmX conf 19.
